# Results reported in the supplement of paper PMC3334620.
# Whole data set: some 33,000 sequences, median “E-score (-0.5 to 0.5)” near -0.04, cut for the highest 2% near 0.36. What follows is part of a selection rich in the highest values, with near analogues and random picks from the rest.
# Biological target: T1, Hmlalpha2 (UniProt P0CY09)
# T1 sequence: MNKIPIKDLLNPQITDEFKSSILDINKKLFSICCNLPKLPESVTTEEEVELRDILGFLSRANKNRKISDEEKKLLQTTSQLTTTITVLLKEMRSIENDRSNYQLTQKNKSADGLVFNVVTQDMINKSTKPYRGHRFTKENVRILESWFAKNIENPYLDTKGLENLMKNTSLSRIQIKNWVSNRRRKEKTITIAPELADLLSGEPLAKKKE
# Assay: PBM E-score (8-mer binding enrichment) (E-score (-0.5 to 0.5)); higher = stronger / more preferred TF binding
# Conditions: protein concentration: 200 nM; construct: GST-full length
# Description: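 Universal 'all 10-mer' protein binding microarrays (Agilent AMADID 015681) probed with GST-tagged S. cerevisiae TFs (full-length or DBD) made by in vitro transcription/translation (PURExpress), about 100-200 nM. Bound TF was detected with fluorescent anti-GST. Each ungapped 8-mer (which stands for itself and its reverse complement) is scored by the PBM enrichment score (E-score), a modified Wilcoxon-Mann-Whitney statistic from -0.5 to +0.5, computed with the Universal PBM Analysis Suite. Scale: above 0.35 generally sequence-specific binding.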
row,Sequence,PBM E-score
1,ACTACAGA,0.119
2,ACGTAGAG,0.224
3,CCAACACA,0.248
4,CTACACTC,0.145
5,ATGATGTA,0.358
6,CTCTGTTA,0.23
7,GTGTATTA,0.421
8,TAGCGTAA,0.278
9,ACATGAAA,0.302
10,AAAGCGAC,0.0782
11,AATTTACA,0.431
12,AGTACAGG,0.134
13,GCTATCAA,-0.0322
14,CCGTTTAG,-0.0825
15,ATTGTACC,0.0764
16,ATCCTCCA,-0.166
17,ATTAAAAA,0.249
18,ATATGTAG,0.3
19,CGGAGGCC,-0.334
20,GAGTGTAC,0.0265
21,GATACGCA,0.144
22,GACATGGA,0.263
23,TAAACACA,0.379
24,ATGGTATA,0.178
25,ATCGACCG,-0.223

row,Sequence,PBM E-score
1,ATGCTAAT,0.167
2,CATACCAA,0.141
3,AAAACACT,0.148
4,CGGAACCC,-0.13
5,CCGTTAAC,0.0773
6,ACATACAG,0.336
7,AAACATGC,0.37
8,ATTTACCA,0.21
9,ACTAACGG,-0.168
10,CGAAACTC,-0.242
11,AACACAAT,0.373
12,CGAATACG,0.259
13,AGTACACC,0.115
14,ATACATGA,0.465
15,ATATCTCG,-0.151
16,TGCGTAAA,0.441
17,ATTGATGG,0.08
18,CTTACACC,0.0787
19,AATCGGTC,-0.081
20,AGAGGTCC,-0.273
21,ATGCTGTG,0.238
22,ACACGTAG,0.351
23,AGTGTATA,0.114
24,GTTGTTAA,0.359
25,TCACGTAA,0.393

row,Sequence,PBM E-score
1,GTTATGCA,0.00491
2,AAGGTCCG,-0.108
3,CATCGGTA,-0.217
4,ATGTAGGA,0.236
5,AAACGTGT,0.375
6,ACGCTATA,0.0242
7,ATTACGCG,0.467
8,CACATGGA,0.197
9,GATTTAGA,-0.00065
10,CGCGCGTA,0.283
11,CGGGAGCC,-0.33
12,TACACATA,0.408
13,GTCAGTAA,0.133
14,CGTGTTAA,0.481
15,CGACATAG,0.139
16,ATTAGCGC,0.0131
17,CGGGATAC,-0.16
18,ACGCAAAA,0.145
19,AGCATGAA,0.0173
20,CCATCGCC,-0.261
21,ACTAACCC,0.0236
22,CTAGCAAG,-0.133
23,CCTAGGAA,-0.125
24,AGGTGTTA,0.256
25,AAATTACT,0.209

row,Sequence,PBM E-score
1,CGCTTGCA,-0.0244
2,ACATTACG,0.336
3,CGCTCTGA,-0.135
4,CAAACATA,0.118
5,ACATGACT,0.307
6,AGTCTCTC,-0.306
7,ATGAAACC,0.0645
8,TGCTGTAA,0.17
9,TATGTTAA,0.459
10,CTGTAGAA,0.161
11,AAATCTCA,-0.0212
12,AAAGAGCT,-0.0941
13,GATGTACC,0.135
14,ATCTCACC,-0.126
15,CGGTCCCC,-0.347
16,CTGTAGAC,0.104
17,GGTTACAC,0.314
18,AGCTAACG,0.117
19,TCATTAGA,0.0985
20,TAACACGA,0.469
21,AGAAGGCC,-0.213
22,ATGTGTGG,0.0473
23,ATATGCTG,-0.0833
24,ACCGAGGC,-0.359
25,CGCGTTAC,0.212

row,Sequence,PBM E-score
1,ACATGAAC,0.366
2,TGGTGACA,0.087
3,ACTTGGAA,-0.144
4,ATTGCCAA,-0.206
5,AACACGGA,0.374
6,ATATGTGA,0.234
7,GTTAAACA,0.375
8,GTATTACA,0.403
9,CACATTAG,-0.078
10,GCGTAAAA,0.4
11,ATACGCAA,0.347
12,AACACGTT,0.403
13,AAGTAAAA,0.121
14,AGTGTAAC,0.198
15,CTGCGTAA,0.417
16,ACACGCTG,0.355
17,GCCAATCC,-0.151
18,TACATGTA,0.479
19,CACGTAAG,0.244
20,CCTTTACA,0.448
21,AACAACAC,0.375
22,CAATCCTG,0.0153
23,CATGCGCC,-0.0099
24,AAATACAT,0.441
25,CCATGACG,-0.105

row,Sequence,PBM E-score
1,AACATAAT,0.287
2,ATGTACAG,0.289
3,ACGATTAC,0.383
4,AGTTTACC,0.075
5,ACACACAC,0.326
6,ACTGTAAG,0.0573
7,ACTCCACA,0.0494
8,TAAATACA,0.434
9,GCGTCTCC,-0.033
10,CCGTAAAC,0.199
11,GTATGTAA,0.477
12,CTATACAG,0.0549
13,AACATGCA,0.417
14,CCACACGG,-0.0191
15,AAAGGCTC,-0.223
16,GCGACTCA,-0.134
17,CATATGTA,0.356
18,CTGTACAC,0.291
19,AGTAGAGG,-0.226
20,ATAGCAGA,0.00582
21,CGTACCTA,-0.0874
22,GGCCATTA,0.0102
23,CCCAGAAA,-0.0348
24,CATCAACA,0.297
25,GGGTACAA,0.0999

row,Sequence,PBM E-score
1,CTTGTTAC,0.274
2,GTTACAAA,0.303
3,GTCATGGA,-0.188
4,ACCTACTA,0.081
5,AAGAGCGA,-0.2
6,CCAACCTC,-0.128
7,AGTTTCGG,-0.031
8,CTCGTAGA,-0.0578
9,TCAAGCCA,-0.0161
10,AACATGGC,0.406
11,AATGTAAG,0.294
12,AGCGTAAG,-0.106
13,TGGATACA,0.17
14,CCACGATA,-0.11
15,CTCCTCGC,-0.164
16,ACATGTGC,0.352
17,GTGTAATA,0.456
18,GGAATACC,-0.0768
19,CGGTAATA,-0.00682
20,CTGTATAA,0.209
21,TTGTTAAA,0.359
22,CAACAAGA,0.225
23,CCGTGTCA,0.351
